# D2 ag-1: Beta-Arrestin HTS for Positive Allosteric Modulators of the Human D2 Dopamine Receptor: Agonists; DiscoveRx PathHunter D2 beta-arrestin, luminescence, 90 min; 100% = 57 uM dopamine signal; 360,000 tested, 0.084% active; D(2) dopamine receptor (Homo sapiens), P14416; activation, % (concentration not given with the values); AID 624465, 2012; in the data active = activation above about 40%; inconclusive = between about 15% and that limit
#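 DiscoveRx PathHunter D2 beta-arrestin cells (2,100/well) attached overnight, then compound-stimulated 90 min at 37 C in HBSS/10 mM HEPES/0.1% Tween-20 buffer; beta-galactosidase complementation read by luminescence after 1 h at ambient temperature. Dopamine 57 uM final (EC100) as control.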
# D2 PAM-1: Beta-Arrestin HTS for Positive Allosteric Modulators of the Human D2 Dopamine Receptor: Potentiators; 360,000 tested, 0.23% active; DiscoveRx D2 beta-arrestin cells, luminescence, 90 min; 100% = 57 uM dopamine signal; potentiation, % (no concentration beside the values); D(2) dopamine receptor (Homo sapiens), P14416; AID 624464, 2012; in the data active = potentiation above about 50%; inconclusive = mostly about 30% to 49%
#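 PathHunter D2 cells, attached overnight at 37 deg C, received compound in DMSO plus dopamine at EC20 (50 nM final) for 90 min at 37 deg C. Beta-arrestin recruitment was read as luminescence after 1 h with detection reagent at ambient temperature.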
# D2 PAM-2: HTS Assay for Positive Allosteric Modulators of the Human D2 Dopamine Receptor: Primary Screen for Potentiators; D(2) dopamine receptor (Homo sapiens), P14416; HEK293 T-REx D2, calcium flux, EC20 dopamine potentiation; potentiation, % at 10 µM; 340,000 tested, 0.34% active;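 active = potentiation over 3 SD above the plate norm, cut at about 30% in these data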; also: 0% is about no effect
#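 Potentiation of an EC20 dopamine calcium response is measured in a force-coupled, tetracycline-inducible Hek293 Trex D2 line. Compound-only kinetic reads over 180 s flag agonists before dopamine addition.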
# D2 antag: HTS Assay for Allosteric Antagonists of the Human D2 Dopamine Receptor: Primary Screen for Antagonists; inhibition, % at 10 µM; AID 485344, 2010; 340,000 tested, 2% active; D(2) dopamine receptor (Homo sapiens), P14416; HEK293 TREx D2 cells, calcium flux, dopamine EC80; in the data active = inhibition above about 30%; inactive = below that, where a call was filed; also: 0% is about no effect
#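 Read-out: kinetic calcium fluorescence (1 cycle/s) in inducible HEK293 T-REx D2 cells after an EC80 dopamine addition that followed 180 s compound preincubation. Loss of the dopamine response indicates antagonism.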
# D2 ag-2: HTS Assay for Allosteric Agonists of the Human D2 Dopamine Receptor: Primary Screen for Agonists | HEK293 T-REx D2 cells, calcium flux agonist mode | activation, % at 2 µM | 340,000 tested, 0.53% active;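 active = activation over 3 SD above normal in the single-dose calcium agonist read, cut at about 30% in these data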; also: 0% is about no effect
#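 Agonism is scored from calcium flux in a force-coupled, inducible HEK293 cell line expressing D2, read kinetically for 180 s after compound addition against dopamine controls.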
# D3 ag: qHTS of D3 Dopamine Receptor Agonist: D3 Dopamine Receptor B-arrestin Agonist Confirmatory Assay; shares compounds with D2 ag-2; DiscoveRx D3 beta-arrestin cells, luminescence, 90 min; Potency, µM (top dose mostly 76.9 µM), inactives show at the top dose activation, most hits filed as activators; 2,300 tested, 4% active;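 also: potency is read from the fitted curve at half-maximal effect; 100% = dopamine control response; nearly all actives have a fitted effect of over 70% in size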
# Target sequence (P35462 whole entry, looked up): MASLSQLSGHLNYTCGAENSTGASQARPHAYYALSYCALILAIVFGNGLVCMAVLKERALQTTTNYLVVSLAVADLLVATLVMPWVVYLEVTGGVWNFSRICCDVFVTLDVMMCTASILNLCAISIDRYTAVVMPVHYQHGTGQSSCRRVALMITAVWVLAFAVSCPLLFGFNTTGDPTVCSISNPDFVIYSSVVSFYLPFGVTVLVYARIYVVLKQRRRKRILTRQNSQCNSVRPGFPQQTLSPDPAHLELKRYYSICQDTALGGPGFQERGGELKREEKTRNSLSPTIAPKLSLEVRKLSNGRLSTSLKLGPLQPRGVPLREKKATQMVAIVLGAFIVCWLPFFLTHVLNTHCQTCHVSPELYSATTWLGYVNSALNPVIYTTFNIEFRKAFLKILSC
# D2 ag-3: qHTS of D3 Dopamine Receptor Agonist: D2 Dopamine Receptor B-arrestin Agonist Counterscreen | Potency, µM (titrated, usually from 76.9 µM), for inactives: top-dose activation, usual class: activators | 2,300 tested, 5.9% active | shares compounds with D2 ag-2 | DiscoveRx PathHunter D2 beta-arrestin, luminescence, 90 min; response scale: percent relative to full dopamine signal | AID 720507, 2013; also: potency is read from the fitted curve at half-maximal effect; % of control where 0% means no effect; nearly all actives have a fitted effect of over 70% in size
# Numbers without * were called inactive; ? = inconclusive; / = not tested or not shown. An excerpt weighted towards active compounds, which were near 2.4% of everything screened. Unless noted, calls follow the shape of the dose curve; as a rule, active = well fitted activation curve with a large enough effect; inconclusive = small, poorly fitted or top-dose-only effect; inactive = flat fitted curve, though single readings scatter.
SMILES,D2 ag-1,D2 PAM-1,D2 PAM-2,D2 antag,D2 ag-2,D3 ag,D2 ag-3
Cc1cccc(N2CCN(CC(O)COCc3cccs3)CC2)c1C (stereo not given),4,-12,-16,71*,56*,0.32µM*,13%
COc1ccc([N+](=O)[O-])c(OC)c1C(=O)Nc1ccc(F)cc1F,0,-10,1,22,0,-6%,-2%
C=CCN(c1ccccc1)S(=O)(=O)c1cccc(C(=O)NC2CCN(Cc3ccccc3)CC2)c1,-4,-32,-10,66*,0,/,/
COc1ccc(NC(=O)C(=O)NCCN2CCN(C(=O)c3cccs3)CC2)cc1,1,-18,6,44*,14,?,7%
Cc1ccc(NC(=O)CN2C(=O)c3cccnc3Sc3ccccc32)cc1C,/,/,-14,/,0,/,/
CC(C)CC(=O)N1CCN(Cc2ccc3c(c2)OCO3)CC1,?,10,-24,29,80*,-11%,?
COC(=O)CN1C(=O)CSc2ccc(S(=O)(=O)Nc3cccc(Cl)c3C)cc21,/,/,9,/,0,/,/
CCn1ccc2cc(S(=O)(=O)N3CCCN(C(=O)Nc4cccc(Cl)c4)CC3)ccc21,/,/,14,/,/,/,/
CN(C)S(=O)(=O)n1cnc([C@@H]2[C@@H]3C(=O)OC[C@@H]3C[C@]23N=CN(Cc2ccccc2)C3=O)c1,1,-5,8,31*,0,-2%,-4%
COC(=O)c1cc(C(=O)Nc2ccc(S(=O)(=O)NC(C)(C)C)cc2)cc([N+](=O)[O-])c1,5,7,-2,-13,2,/,/
COCCCNC(=O)C1CCN(c2nc3ccc(Cl)cc3[nH]2)CC1,/,/,5,/,1,/,/
CC(c1ccccc1)n1cc(C(=O)NCCN2CCOCC2)nn1 (stereo not given),-4,-2,-7,-2,1,/,/
COc1ccccc1CNC(=O)c1c(O)nc2cc(C)ccn2c1=O,/,/,-3,/,/,/,/
COc1ccc(-c2cc(C(=O)NCc3ccccc3)c3c(-c4ccccc4)[nH]nc3n2)cc1,/,/,-5,/,1,/,/
COc1ccc(-c2ccc(CCC(=O)O)n2CC(=O)Nc2cccc(Cl)c2C)cc1,/,/,-3,/,0,/,/
OC(c1cccc(Cl)c1)c1nccc2ccccc12 (stereo not given),-2,-5,2,-3,0,/,/
CCCCN(CC)CCCNC(=S)Nc1ccc2nc3n(c(=O)c2c1)CCCCC3,10,-2,-31,60*,86*,-6%,26%
COC(=O)[C@@H](NC(=O)Nc1ccc(S(N)(=O)=O)cc1)C(C)C,-4,-9,-22,3,69*,-2%,0%
CCOC(=O)CCCc1c[nH]c2ccccc12,-2,2,-12,6,0,/,/
CCN1c2ccccc2-n2cccc2C12CCN(C(=O)Nc1ccccc1Br)CC2,/,/,-7,/,0,/,/
COc1ccc(NS(=O)(=O)c2ccc(C)c(C(=O)N3CCC3)c2)cc1,1,-1,-29,49*,73*,0%,26%
CCOc1ccc(CCNc2ncnc3onc(-c4ccc(F)cc4)c23)cc1OCC,/,/,8,/,1,/,/
Cc1ccc(CNC(=O)Cc2coc3cc(C)cc(C)c23)cc1,/,/,4,/,-1,/,/
CCC(CC)C(=O)NC12CC3CC(CC(C3)C1)C2,-2,-2,25,33*,-2,/,/
COCC(=O)Nc1nnc(-c2ccc(C(C)(C)C)cc2)s1,-10,-10,7,-2,2,16%,0%
SMILES,D2 ag-1,D2 PAM-1,D2 PAM-2,D2 antag,D2 ag-2,D3 ag,D2 ag-3
O=C(Nc1ccc(C(=O)OCc2cc(=O)n3c4c(sc3n2)CCCC4)cc1)c1cccc(F)c1,/,/,-2,/,-2,/,/
O=C(CC1NCCc2ccccc21)Nc1ccc(Oc2ccccc2)cc1 (stereo not given),9,10,-37,60*,68*,-9%,0%
CC(C)C[C@@H](CO)N1CCN(CCCc2ccccc2)CCC1=O,-2,-7,8,35*,-1,-1%,18%
COc1ccccc1NC(=O)N1CCN(c2ccccc2F)CC1,-1,-12,/,/,/,/,/
c1ccc(C2CCC(N3CCN(c4ccccc4)CC3)CC2)cc1 (stereo not given),-3,-29,-20,-4,64*,4%,9%
CC(Oc1ccc(F)cc1)C(=O)Nc1cc(S(=O)(=O)N2CCOCC2)ccc1N1CCCC1 (stereo not given),3,-34,-5,-9,-1,/,/
Cc1nc2ccccn2c1CN(C)C(=O)C1CCC(=O)N(Cc2cccc(F)c2)C1 (stereo not given),-8,-3,-2,9,0,/,/
COc1cccc(Cn2nnc(C(=O)NCc3ccc(Cl)cc3Cl)c2N)c1,/,/,-5,/,1,/,/
COc1ccc(C(=O)N2CCN(CCCc3ccccc3)CC2)cc1OC,-1,-16,-19,-24,40*,?,12%
COc1cc(/C=N/NC(=O)CCN2CCN(c3ccccc3)CC2)cc(OC)c1OC,1,-17,-10,30,19,-4%,6%
O=C(NCc1ccncc1)c1cccc(S(=O)(=O)Nc2ccc(F)cc2)c1,9,-6,-1,24,0,10%,2%
CSc1nc2c(c(=O)n1C)SC(C)C2 (stereo not given),-2,-3,1,20,1,/,/
O=C(CSC1=NS(=O)(=O)c2ccccc2N1)NCCc1ccccc1,2,-7,1,11,28,6%,0%
CC(=O)Nc1ccc2c(c1)nc(CN1CCCC1)n2C,0,-21,-1,10,0,/,/
CCNC(=O)c1nn(-c2ccccc2C)nc1CO,/,/,3,/,0,/,/
COc1ccc(CC(=O)NCc2ccc3c(c2)CCN3C(=O)c2ccc(C)cc2)cc1OC,/,/,-13,/,1,/,/
